From ChEMBL document CHEMBL1157539, “Thousands of chemical starting points for antimalarial lead identification” (Nature, 2010)

Key:
Assay type in all cases: functional
Plasmodium falciparum [1] = assay: GSK_TCMDC: Inhibition of Plasmodium falciparum 3D7 in whole red blood cells, using parasite LDH activity as an index of growth. Test compounds present at 2uM
Plasmodium falciparum [2] = assay: GSK_TCMDC: Inhibition of Plasmodium falciparum Dd2 in whole red blood cells, using parasite LDH activity as an index of growth. Test compounds present at 2uM
HepG2 = assay: GSK_TCMDC: Percent inhibition of human HepG2 cell line. Test compounds present at 10uM.

O=C1C(c2ccccc2)=C(Nc2ccc([N+](=O)[O-])cc2)c2ccccc21
Inhibition (Plasmodium falciparum [1]): 95% | Inhibition (Plasmodium falciparum [2]): 73% | Inhibition (HepG2): 0%

C(=N\Nc1nccc2sc(-c3cccnc3)cc12)/c1cccnc1
Inhibition (Plasmodium falciparum [1]): 98% | Inhibition (Plasmodium falciparum [2]): 54% | Inhibition (HepG2): 5%

O=C(CSc1ccccn1)Nc1c(F)cccc1F
Inhibition (Plasmodium falciparum [1]): 88% | Inhibition (Plasmodium falciparum [2]): 0% | Inhibition (HepG2): 0%

Cn1ccnc1CNC(=O)c1ccc(-c2ccc(-c3nc4cc(C(F)(F)F)ccc4[nH]3)s2)cc1
Inhibition (Plasmodium falciparum [1]): 100% | Inhibition (Plasmodium falciparum [2]): 43% | Inhibition (HepG2): 40%

CC1Cc2ccccc2N1CC(=O)Nc1cc(C(F)(F)F)ccc1-n1cncn1 (stereo unspecified)
Inhibition (Plasmodium falciparum [1]): 97% | Inhibition (Plasmodium falciparum [2]): 97% | Inhibition (HepG2): 17%

CN(c1ccccc1C(=O)Nc1cc(Cl)ccc1Oc1ccccc1)S(=O)(=O)c1ccccc1
Inhibition (Plasmodium falciparum [1]): 99% | Inhibition (Plasmodium falciparum [2]): 42% | Inhibition (HepG2): 47%

CN(Cc1cc(C(F)(F)F)cc(C(F)(F)F)c1)C(=O)C1CNCC1c1ccc(F)cc1.Cl (stereo unspecified)
Inhibition (Plasmodium falciparum [1]): 92% | Inhibition (Plasmodium falciparum [2]): 4% | Inhibition (HepG2): 1%

COc1ccc2cc(C(C)NC3CCN(c4cccc(NC(=O)c5ccncc5)c4)CC3)ccc2c1 (stereo unspecified)
Inhibition (Plasmodium falciparum [1]): 91% | Inhibition (Plasmodium falciparum [2]): 6% | Inhibition (HepG2): 13%

CCCNCc1ccc(-c2ccc(CN(CCOC)C(=O)c3cccc(C#N)c3)cc2)nc1.O=C(O)C(F)(F)F
Inhibition (Plasmodium falciparum [1]): 84% | Inhibition (Plasmodium falciparum [2]): 14% | Inhibition (HepG2): 0%

CCCCn1c(C(C)Oc2ccc(Cl)cc2Cl)nc2cc(S(N)(=O)=O)ccc21 (stereo unspecified)
Inhibition (Plasmodium falciparum [1]): 94% | Inhibition (Plasmodium falciparum [2]): 45% | Inhibition (HepG2): 24%

CS(=O)(=O)c1ccc(CCNCc2ccc(-c3cccc(-c4nc5ccccc5[nH]4)c3)cc2)cc1.O=C(O)C(F)(F)F
Inhibition (Plasmodium falciparum [1]): 100% | Inhibition (Plasmodium falciparum [2]): 99% | Inhibition (HepG2): 40%

CCc1cc2c(cc1OCCN(C)C)N(C(=O)Nc1ccc(-c3ccncc3)c(Cl)c1)CC2
Inhibition (Plasmodium falciparum [1]): 95% | Inhibition (Plasmodium falciparum [2]): 7% | Inhibition (HepG2): 18%

C[C@H](NC(=O)c1cc(-c2ccc(C(C)(C)C)cc2)no1)C(=O)O.C[C@H](NC(=O)c1conc1-c1ccc(C(C)(C)C)cc1)C(=O)O
Inhibition (Plasmodium falciparum [1]): 91% | Inhibition (Plasmodium falciparum [2]): 97% | Inhibition (HepG2): 31%

O=S(=O)(Nc1cccc(CCN2CCCCC2CCN2CCCC2)c1)c1ccc2ccccc2c1 (stereo unspecified)
Inhibition (Plasmodium falciparum [1]): 91% | Inhibition (Plasmodium falciparum [2]): 40% | Inhibition (HepG2): 22%

CN(c1ccc(NC(=O)c2cccc(F)c2)cc1)C1CCCN(Cc2cccc(O)c2)C1.O=C(O)C(F)(F)F (stereo unspecified)
Inhibition (Plasmodium falciparum [1]): 85% | Inhibition (Plasmodium falciparum [2]): 2% | Inhibition (HepG2): 13%

CC(=O)c1cccc(Nc2nc3ccc(OCc4cc(Cl)cc(Cl)c4)c(C#N)c3[nH]2)c1
Inhibition (Plasmodium falciparum [1]): 86% | Inhibition (Plasmodium falciparum [2]): 45% | Inhibition (HepG2): 29%

Cc1[nH]c(C)c(-c2ccc(-c3ccc(Cl)cc3)nc2)c(=O)c1Cl
Inhibition (Plasmodium falciparum [1]): 95% | Inhibition (Plasmodium falciparum [2]): 96% | Inhibition (HepG2): 8%

COc1ccc2c(=O)c3ccc(OC)cc3[nH]c2c1
Inhibition (Plasmodium falciparum [1]): 93% | Inhibition (Plasmodium falciparum [2]): 75% | Inhibition (HepG2): 12%

COc1ccc(CNC(=O)c2cnc3c(O)cccc3c2Nc2cccc(NC(=O)c3ccc(Cl)c([N+](=O)[O-])c3)c2)cc1.O=C(O)C(F)(F)F
Inhibition (Plasmodium falciparum [1]): 86% | Inhibition (Plasmodium falciparum [2]): 21% | Inhibition (HepG2): 48%

O=C(Nc1ccc(N2CCN(Cc3c[nH]c4cc(F)ccc34)CC2)cc1)c1ccccc1-c1ccc(C(F)(F)F)cc1
Inhibition (Plasmodium falciparum [1]): 85% | Inhibition (Plasmodium falciparum [2]): 7% | Inhibition (HepG2): 20%

CN1CCN(Cc2cccc(-c3cc4nccc(Nc5ccc(Oc6ccccc6)cc5)c4cc3Cl)c2)CC1
Inhibition (Plasmodium falciparum [1]): 100% | Inhibition (Plasmodium falciparum [2]): 96% | Inhibition (HepG2): 10%

O=C(Nc1ccc2c(c1)CN(Cc1ccc(N3CCCC3)o1)CCC2)c1cncs1.O=CO
Inhibition (Plasmodium falciparum [1]): 84% | Inhibition (Plasmodium falciparum [2]): 37% | Inhibition (HepG2): 15%

Cc1cccc2nc(-c3ccc(-c4cccc(NC(=O)Nc5ccc6c(c5)OCO6)c4)cc3)[nH]c12
Inhibition (Plasmodium falciparum [1]): 100% | Inhibition (Plasmodium falciparum [2]): 39% | Inhibition (HepG2): 28%

O=C(NCCCCN1CCC(c2ccc([N+](=O)[O-])cc2)CC1)c1ccc(NC(=O)c2ccc(Cl)cc2)cc1
Inhibition (Plasmodium falciparum [1]): 100% | Inhibition (Plasmodium falciparum [2]): 55% | Inhibition (HepG2): 15%

CN(C)c1ccc(CN2CCC(NC(=O)c3ccc(-c4cccc(C(F)(F)F)c4)s3)CC2)cc1.O=C(O)C(F)(F)F
Inhibition (Plasmodium falciparum [1]): 97% | Inhibition (Plasmodium falciparum [2]): 40% | Inhibition (HepG2): 90%

CC(=O)Nc1nc(C(=O)Nc2ccc(-c3ccc(-c4nc5cccc(C)c5[nH]4)cc3)cc2)cs1
Inhibition (Plasmodium falciparum [1]): 100% | Inhibition (Plasmodium falciparum [2]): 53% | Inhibition (HepG2): 42%

COc1ccc2nccc([C@@H](O)CN3CCC(NCc4ccc(OC)c(NC(C)=O)c4)CC3)c2c1
Inhibition (Plasmodium falciparum [1]): 90% | Inhibition (Plasmodium falciparum [2]): 0% | Inhibition (HepG2): 0%
